Activity calls are given as the source filed them.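 How the source made its calls: active means viability loss from added drug above about 55%, and viability with drug at most 40%, in both replicates (limit read from the data, passing the limit was not always enough); inconclusive means both conditions met in only one replicate; inactive means neither replicate meets both conditions.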

The nature of the first test: MRP1 drug-resistance reversers in H69AR cells – cell-based, doxorubicin co-treatment, pilot screen (AID 601). As to conditions: H69AR cells + 2 uM doxorubicin, CellTiter-Glo, 72 h; at 10 µM; stronger effect = higher value. In general terms: Cellular ATP, detected with luciferase, serves as a proxy for viable cell number.
Take `COc1cccc(C2=NOC(C(=O)N3CCN(c4ccccc4)CC3)C2)c1OC` (stereo not given): the differential viability (reversal) is -12% (inactive).
Regarding `O=C(Nc1ccc2c(c1)OCO2)c1ccc(CN2CCOCC2)cc1`, the differential viability (reversal) was 9.03% (inactive).
For the molecule `O=C(Cn1nc(Cc2ccncc2)c2ccccc2c1=O)N1CCc2ccccc2C1`, the differential viability (reversal) was 5.38% (inactive).
On the same count and under the same terms, in the case of `CCOCCCNC(=O)c1ccc2c(c1)N(Cc1ccccc1)C(=O)CS2=O` (stereo not given) it was 10.2% (inactive); in that of `CS(=O)(=O)Nc1ccccc1C(=O)O`, 2.55% (inactive); in that of `CCOC(=O)N1CCC(Nc2ncnc3c2cnn3-c2ccc(C)cc2C)CC1`, 42.5% (inactive).
Same read-out and setting: to `CC1(C)C(c2ccccc2)=NC(c2ccccc2)N1O` (stereo not given) belongs 8.36% (inactive); to `O=C(CS(=O)(=O)Cc1ccccc1)Nc1nc2ccccc2s1`, -3.83% (inactive); to `CCOC(=O)N1CCN(C(=O)COc2ccc(S(=O)(=O)NC(C)C)cc2)CC1`, 0.365% (inactive).
`COc1ccc(N2CCN(CCNC(=O)CCS(=O)(=O)c3cccc4nsnc34)CC2)cc1`: the differential viability (reversal) is 11.1% (inactive).
The same measure, in the same setting: in the case of `COc1cccc(C2CC(=O)Nc3c2c(=O)n(C)c(=O)n3C)c1OC` (stereo not given) it was 15.2% (inactive); in that of `CCN1C(=O)c2ccccc2S(=O)c2ccc(C(=O)NC3CC3)cc21` (stereo not given), 16% (inactive).
For `CCOC(=O)CCc1c(C)nc2cc(-c3ccc(F)cc3)[nH]n2c1=O`, the differential viability (reversal) is 8.37% (inactive).
As for `CCC(C)(C(=O)NC1CCCC1)N(Cc1cccs1)C(C)=O` (stereo not given), the differential viability (reversal) was 6.71% (inactive).
The same measure, in the same setting: to `COc1ccccc1NC(=O)C1(C)Cc2ccccc2C(=O)O1` (stereo not given) belongs 2.89% (inactive); to `COC(=O)c1sc(NC(=O)COc2ccccc2OC)nc1C`, 11.6% (inactive); to `O=C(Nc1ccc2c(c1)OCCO2)NC1CCCCC1`, 3.18% (inactive).
`c1ccc2c(c1)nc(NCCN1CCOCC1)c1nncn12`: the differential viability (reversal) is 8.78% (inactive).
As for `O=C(c1ccc(Br)cc1)N1CCN(S(=O)(=O)c2ccccc2)CC1`, the differential viability (reversal) was -2.33% (inactive).
On the same count and under the same terms, in the case of `C/C=C/Cn1c(SCCCc2ccccc2)nc2c1c(=O)[nH]c(=O)n2C` it was 0.835% (inactive).
Consider `O=c1c2ccccc2nc(SCc2nc(-c3ccccc3)no2)n1-c1ccc(F)cc1`, for which the differential viability (reversal) was -5.78% (inactive).
As to `Cn1c(=O)c2c(nc3sccn32)n(C)c1=O`, the differential viability (reversal) was -1.71% (inactive).
Same read-out and setting: in the case of `CCCCOc1ccc(-c2ncc(Cl)cn2)cc1` it was 9.19% (inactive).
On to `CCOC(=O)c1ccc(N2Cc3cc(C)c(C)cc3C2)cc1O`, for which the differential viability (reversal) is 4.4% (inactive).
Consider `O=C(CSc1nc(-c2ccco2)cc(C(F)(F)F)n1)NCCCn1ccnc1`, for which the differential viability (reversal) was -4.19% (inactive).
Same read-out and setting: to `COc1cccc(NC(=O)CSc2nnc(Cc3cccn3C)n2-c2ccc(F)cc2)c1` belongs -8.06% (inactive).
Still for that read-out and setting: to `CCOC(=O)c1ccc(-n2c(C)nc3c(cnn3-c3ccccc3C)c2=O)cc1` belongs -3.79% (inactive); to `CCOC(=O)C1=C(C)N(C)C(=O)NC1c1ccccc1OC` (stereo not given), 64.2% (inactive); to `Cc1ccc(CSc2nc3c(c(=O)[nH]2)CCC3)cc1`, 17.8% (inactive).
The same measure, in the same setting: in the case of `CCOC(=O)c1c(C)n(C)c2c(C)cc(O)c(OC(C)=O)c12` it was 13.4% (inactive); in that of `Cc1ccccc1NC(=O)C1CCCN(S(=O)(=O)c2cnc[nH]2)C1` (stereo not given), 1.39% (inactive); in that of `O=C(NCc1ccc(F)cc1)c1cc2ccccn2n1`, 17.5% (inactive).
Turning to `CCCNC(=O)C1CCN(S(=O)(=O)c2ccc3nc4c(c(C(=O)O)c3c2)CCCCC4)CC1`, the differential viability (reversal) was 2.09% (inactive).
Still for that read-out and setting: to `COc1ccc2[nH]c(C)c(CCN3C(=O)OC(C)(C)C3(C)O)c2c1` (stereo not given) belongs -10.4% (inactive).
On the same count and under the same terms, to `COc1ccc(N(CC(=O)Nc2ccc3c(c2)OCO3)S(=O)(=O)c2c(C)nn(C)c2C)cc1` belongs 13.8% (inactive).
On to `Cc1onc(-c2ccccc2Cl)c1C(=O)Nc1cnn(Cc2ccccc2)c1`, for which the differential viability (reversal) was -5.4% (inactive).
Regarding `CCOCCCNC(=O)CN1CCN(Cc2ccccc2C)C1=O`, the differential viability (reversal) is 7.06% (inactive).
Consider `CCN1C(=O)c2cccc3c(NC(=O)c4ccc(S(=O)(=O)N(C)C)cc4)ccc1c23`, for which the differential viability (reversal) is -3.87% (inactive).
`O=C(Nc1cccc2ccccc12)c1ccc(Br)o1`: the differential viability (reversal) is -1.12% (inactive).
For `c1ccc(-c2cn3cccnc3n2)cc1`, the differential viability (reversal) is 10.5% (inactive).

The test is the same for the next values; noted with them: H69AR cells + 2 uM doxorubicin, CellTiter-Glo, 72 h; measured here: viability with 2 uM doxorubicin; at 10 µM; stronger effect = lower value.
Turning to `COc1cccc(C2=NOC(C(=O)N3CCN(c4ccccc4)CC3)C2)c1OC` (stereo not given), the viability (in general, a read-out of living cells in per cent, often relative to untreated cells) is 98.5%.
Same read-out and setting: in the case of `O=C(Nc1ccc2c(c1)OCO2)c1ccc(CN2CCOCC2)cc1` it was 88.3%; in that of `O=C(Cn1nc(Cc2ccncc2)c2ccccc2c1=O)N1CCc2ccccc2C1`, 91.1%; in that of `CCOCCCNC(=O)c1ccc2c(c1)N(Cc1ccccc1)C(=O)CS2=O` (stereo not given), 96.1%.
The same measure, in the same setting: to `CS(=O)(=O)Nc1ccccc1C(=O)O` belongs 96.3%; to `CCOC(=O)N1CCC(Nc2ncnc3c2cnn3-c2ccc(C)cc2C)CC1`, 30.2%; to `CC1(C)C(c2ccccc2)=NC(c2ccccc2)N1O` (stereo not given), 83%.
With `O=C(CS(=O)(=O)Cc1ccccc1)Nc1nc2ccccc2s1`, the viability came to 95.9%.
Turning to `CCOC(=O)N1CCN(C(=O)COc2ccc(S(=O)(=O)NC(C)C)cc2)CC1`, the viability is 90%.
In the case of `COc1ccc(N2CCN(CCNC(=O)CCS(=O)(=O)c3cccc4nsnc34)CC2)cc1`, the viability worked out at 91.6%.
With `COc1cccc(C2CC(=O)Nc3c2c(=O)n(C)c(=O)n3C)c1OC` (stereo not given), the viability was determined as 87%.
The same measure, in the same setting: in the case of `CCN1C(=O)c2ccccc2S(=O)c2ccc(C(=O)NC3CC3)cc21` (stereo not given) it was 88.7%; in that of `CCOC(=O)CCc1c(C)nc2cc(-c3ccc(F)cc3)[nH]n2c1=O`, 92.2%; in that of `CCC(C)(C(=O)NC1CCCC1)N(Cc1cccs1)C(C)=O` (stereo not given), 90.2%.
Same read-out and setting: to `COc1ccccc1NC(=O)C1(C)Cc2ccccc2C(=O)O1` (stereo not given) belongs 88.8%.
Regarding `COC(=O)c1sc(NC(=O)COc2ccccc2OC)nc1C`, the viability stood at 83.5%.
`O=C(Nc1ccc2c(c1)OCCO2)NC1CCCCC1`: the viability came out at 82.7%.
Same read-out and setting: to `c1ccc2c(c1)nc(NCCN1CCOCC1)c1nncn12` belongs 85.9%.
Same read-out and setting: to `O=C(c1ccc(Br)cc1)N1CCN(S(=O)(=O)c2ccccc2)CC1` belongs 94.9%; to `C/C=C/Cn1c(SCCCc2ccccc2)nc2c1c(=O)[nH]c(=O)n2C`, 68.8%.
The same measure, in the same setting: to `O=c1c2ccccc2nc(SCc2nc(-c3ccccc3)no2)n1-c1ccc(F)cc1` belongs 95.5%; to `Cn1c(=O)c2c(nc3sccn32)n(C)c1=O`, 89.4%; to `CCCCOc1ccc(-c2ncc(Cl)cn2)cc1`, 84.8%.
As to `CCOC(=O)c1ccc(N2Cc3cc(C)c(C)cc3C2)cc1O`, the viability turned out to be 92.9%.
Same read-out and setting: to `O=C(CSc1nc(-c2ccco2)cc(C(F)(F)F)n1)NCCCn1ccnc1` belongs 98.9%.
In the case of `COc1cccc(NC(=O)CSc2nnc(Cc3cccn3C)n2-c2ccc(F)cc2)c1`, the viability is 86.2%.
For `CCOC(=O)c1ccc(-n2c(C)nc3c(cnn3-c3ccccc3C)c2=O)cc1`, the viability was 102%.
Regarding `CCOC(=O)C1=C(C)N(C)C(=O)NC1c1ccccc1OC` (stereo not given), the viability was determined as 110%.
For `Cc1ccc(CSc2nc3c(c(=O)[nH]2)CCC3)cc1`, the viability was 75.2%.
On the same count and under the same terms, to `CCOC(=O)c1c(C)n(C)c2c(C)cc(O)c(OC(C)=O)c12` belongs 87.3%; to `Cc1ccccc1NC(=O)C1CCCN(S(=O)(=O)c2cnc[nH]2)C1` (stereo not given), 91.2%.
Take `O=C(NCc1ccc(F)cc1)c1cc2ccccn2n1`: the viability worked out at 80.6%.
In the case of `CCCNC(=O)C1CCN(S(=O)(=O)c2ccc3nc4c(c(C(=O)O)c3c2)CCCCC4)CC1`, the viability amounted to 96.6%.
With `COc1ccc2[nH]c(C)c(CCN3C(=O)OC(C)(C)C3(C)O)c2c1` (stereo not given), the viability was 91.9%.
Still for that read-out and setting: to `COc1ccc(N(CC(=O)Nc2ccc3c(c2)OCO3)S(=O)(=O)c2c(C)nn(C)c2C)cc1` belongs 85.1%.
Consider `Cc1onc(-c2ccccc2Cl)c1C(=O)Nc1cnn(Cc2ccccc2)c1`, for which the viability was determined as 86.9%.
Take `CCOCCCNC(=O)CN1CCN(Cc2ccccc2C)C1=O`: the viability was determined as 89.9%.
For `CCN1C(=O)c2cccc3c(NC(=O)c4ccc(S(=O)(=O)N(C)C)cc4)ccc1c23`, the viability came to 69.8%.
Same read-out and setting: in the case of `O=C(Nc1cccc2ccccc12)c1ccc(Br)o1` it was 85.1%; in that of `c1ccc(-c2cn3cccnc3n2)cc1`, 90.4%.

Source of the values: PubChem BioAssay.
